Most compounds without a hit are left out; they make up all but 2.9% or so of the library.
sPLA2-III inh: Blocks human group III sPLA2 activity; Q9NZ20; QFRET BODIPY PC-A2 liposome hydrolysis, fluorescence; inhibition, % at 12.2 µM; 370,000 tested, 0.56% active; AID 743126;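 active = inhibition above mean plus 3 SD of compounds lying within the high and low control bounds, cut at about 19% in these data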;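 also: 0% = median of test compound wells and 100% = no enzyme DMSO wells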
Myeloid diff 2: compounds promoting myeloid differentiation; calls only at 10 µM; 360,000 tested, 1% active; AID 624256; ER-HoxA9 myeloid progenitors, lysozyme-GFP differentiation, flow cytometry;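 active = normalized GFP-positive differentiation at or above the plate's own cutoff, the solvent-only control mean plus 3 SD; inconclusive = no clear call, values can overlap the other calls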;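 also: cells exposed to compound for four days before flow analysis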
H9c2 protect: myocardial damage modulation in H9c2 cells | H9c2 cardiomyocytes, H2O2 injury protection, ATPLite, 2 h | protection from H2O2 cell death, % at 20 µM | 360,000 tested, 0.63% active | AID 588492;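 active = compounds giving at least 50% protection of heart cells from peroxide-induced death in the single-dose screen, raw or plate-pattern-corrected value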;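 also: 0% = DMSO wells with peroxide and 100% = DMSO wells without peroxide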
ABHD5 PLIN5 PPI: inhibitors of human ABHD5-perilipin-5 interaction; AID 602281; Split G. princeps luciferase complementation, luminescence, 4 h; 360,000 tested, 0.78% active; Q00G26+Q8WTS1; inhibition, % at 4 µM;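 active = inhibition above the mean inhibition across every tested compound plus 3 SD, cut at about 22% in these data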;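 also: 0% = DMSO only wells and the 100% control is not disclosed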
Rtt109 Vps75: inhibitors of Candida albicans Rtt109/Vps75 histone acetyltransferase | Q5AAJ8 | purified Rtt109/Vps75, ThioGlo CoA-SH fluorescence, 4 h | inhibition, % at 34.9 µM | 330,000 tested, 0.16% active;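 active = inhibition of at least 50% in every replicate; inconclusive = best replicate reaches 50% inhibition but some replicates fall short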
Target sequence (Q5AAJ8 whole entry, looked up): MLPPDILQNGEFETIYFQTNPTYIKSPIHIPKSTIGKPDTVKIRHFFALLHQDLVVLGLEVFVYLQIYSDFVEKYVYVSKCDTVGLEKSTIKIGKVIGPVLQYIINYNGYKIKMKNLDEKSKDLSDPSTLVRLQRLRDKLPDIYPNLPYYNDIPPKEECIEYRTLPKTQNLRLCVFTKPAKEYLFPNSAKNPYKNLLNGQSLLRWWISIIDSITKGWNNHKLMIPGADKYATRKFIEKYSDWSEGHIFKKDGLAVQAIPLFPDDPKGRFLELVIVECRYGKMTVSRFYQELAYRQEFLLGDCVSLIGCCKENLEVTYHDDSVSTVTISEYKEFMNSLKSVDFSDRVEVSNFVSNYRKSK
DAGLB inhibitor: diacylglycerol lipase beta (human) inhibition; HEK293T DAGLB membrane lysate, EnzChek fluorogenic substrate; AID 504411; inhibition, % at 5.17 µM; 340,000 tested, 0.059% active; in the data active = inhibition above about 34%;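 also: 0% = enzyme with vehicle and 100% = wells lacking enzyme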
Active calls of the source: *; i = inactive; ? = inconclusive; nt = no result given; + = active, no number.

SMILES	sPLA2-III inh	Myeloid diff 2	H9c2 protect	ABHD5 PLIN5 PPI	Rtt109 Vps75	DAGLB inhibitor
CC1=NN(c2ccccc2)C(=O)C1/C=C1\NC(=S)NC1=O (centres undefined)	0.8	i	-7.6	-15.1	16.5	0.1
CS(=O)(=O)c1ccc(-c2cccc(NC(=O)c3ccc4c(c3)OCO4)c2)nn1	9.8	i	1.4	-1.4	nt	-3.3
O=C(N1CCOCC1)C1(S(=O)(=O)c2ccccc2)CC=CC1	6.5	i	1.4	6.0	0.7	-2.3
O=C(CCc1nc2ccccc2c(=O)[nH]1)Nc1ccc(N2CCCCC2)cc1	-3.9	i	50.0*	0.8	-2.3	0.7
CSc1nsc(SC)c1C(=O)N1CCN(S(=O)(=O)c2ccc(C)cc2)C1C(C)C (centres undefined)	0.8	i	83.0*	-3.7	-1.0	-8.6
Cc1ccc(NC(=S)c2nc3ccccc3[nH]2)c(C)c1	31.2*	i	-17.5	-10.5	8.2	-4.4
CC(C)(C)c1ccc(OCCn2nc(C(=O)O)c3ccccc3c2=O)cc1	-8.4	?	1.0	-7.1	-0.1	-3.5
O=C(COc1ccccc1[N+](=O)[O-])Nc1ccc(N2CCN(C(=O)c3cccs3)CC2)cc1	-3.3	i	65.9*	-1.9	0.5	2.1
CCN(CC(=O)Nc1c(F)cccc1F)C(=O)c1ccc2c(=O)n3c(nc2c1)CCC3	1.4	i	0.8	-4.0	-1.7	0.0
CC(OC(=O)c1ccc(NC(=O)CC#N)cc1)C(=O)Nc1ccc(Oc2ccccc2)cc1 (centres undefined)	-44.6	i	-6.4	-2.2	-9.5	-0.9
O=C(CCCC(=O)c1ccc(O)cc1)c1ccc(O)cc1	-1.1	i	3.7	0.6	7.1	-1.5
CCOC(=O)C1CCCN(C(=O)c2ccc(-c3ccccc3Cl)o2)C1 (centres undefined)	-6.8	i	-5.9	8.7	-5.2	-6.1
COc1ccc(N2C(S)=C(C#N)C(=O)NC2c2ccco2)cc1 (centres undefined)	2.8	i	2.1	13.1	62.7*	0.1
Nc1ncnc2nc[nH]c12	1.8	i	14.7	-0.4	9.3	0.1
N#CC1=C(S)N(c2ccccc2)C(c2ccc(-c3cccc(Cl)c3)o2)NC1=O (centres undefined)	2.8	i	1.6	-19.5	98.8*	5.0
CCC(NC(=O)c1ccccc1NC(=O)c1ccc(C)cc1)C(=O)O (centres undefined)	-1.8	i	-7.2	5.3	0.6	2.1
COc1cccc(C2Oc3ccccc3C3CC(c4cccs4)=NN32)c1 (centres undefined)	-12.6	i	7.8	22.1*	nt	nt
CCOC(=O)C1=C(C)NC(=O)NC1c1ccc(-c2ccccc2F)o1 (centres undefined)	-4.1	i	-2.7	5.6	-9.2	0.8
O=C(OCc1cccc(Cl)c1)c1cc(S(=O)(=O)N2CCCCC2)ccc1N1CCOCC1	-7.3	+	-8.9	-7.3	1.8	-1.9
Cc1ccc(C(=O)Nc2nc(-c3ccccn3)cs2)cc1S(=O)(=O)N1CCOCC1	-1.0	?	73.4*	-7.0	1.7	0.9
N#C/C(=C/c1cccn1-c1cccc(C(=O)O)c1)c1ccc(Cl)cc1	-18.1	+	-24.0	1.8	8.8	9.9
CCCCCCc1cc2cc(-c3nnc(-c4ccccc4O)o3)c(=O)oc2cc1O	2.6	+	-18.3	8.4	9.0	-45.4
CCCCc1ccc(-n2c(Cc3cccs3)n[nH]c2=S)cc1	-0.8	i	-3.2	-7.7	71.8*	-3.5
Cc1ccc(S(=O)(=O)c2ccc([N+](=O)[O-])o2)cc1	4.9	?	-17.2	84.6*	0.2	-8.4
CC(=O)Nc1cc(-c2ccc(C(=O)NC3CC3)cc2)cn2c(-c3cccc(C(C)=O)c3)cnc12	6.1	i	50.4*	2.2	nt	nt
SMILES	sPLA2-III inh	Myeloid diff 2	H9c2 protect	ABHD5 PLIN5 PPI	Rtt109 Vps75	DAGLB inhibitor
O=C(CC1CC2CCC1C2)Nc1nc(-c2ccccn2)cs1 (centres undefined)	7.8	i	53.3*	-8.4	16.7	-1.4
O=C(Nc1nc(-c2ccccn2)cs1)C1CC1	3.2	i	24.1	-3.4	4.0	0.6
COc1ccccc1/C=C/CN1CCC(n2nccc2NC(=O)C2CC2)CC1	-4.0	i	-1.9	15.3	2.8	0.2
CN1OC[C@@H]2CN(C(=O)CCc3ccccc3)[C@H](c3cccc(-c4ccccc4)c3)C[C@@H]21	-8.9	i	13.4	3.7	-3.9	-3.9
CN(C)CCCNC(=O)/C(=C/c1ccc(-c2ccc([N+](=O)[O-])cc2)o1)NC(=O)c1ccccc1	-2.4	+	4.1	4.4	9.1	-2.1
CSCCC(NC(=O)c1ccccc1Br)C(=O)NCC1CCCCC1 (centres undefined)	-0.4	+	4.7	5.7	-0.8	4.2
CCC(O)(CC)C(=O)N/N=C/c1cc(Br)cc(Br)c1O	12.6	i	46.7	1.0	2.7	3.1
C#CC(=O)N(c1cccc(OC)c1)C(C(=O)NC1CCCC1)c1cccs1 (centres undefined)	1.1	nt	-14.7	22.9*	8.0	-2.7
CCOc1ccc(NS(=O)(=O)c2cc(C(=O)N3CCCC3)ccc2Cl)cc1	9.3	i	-3.5	-5.2	2.0	0.8
Cn1cccc1/C=N/n1c(-c2ccc(C(C)(C)C)cc2)n[nH]c1=S	-12.9	i	-20.4	-24.8	3.2	2.2
COc1ccc(/C=N/Nc2nc(NCc3ccco3)nc(Nc3ccc(OC)cc3)n2)cc1	3.2	i	1.4	1.5	-2.1	3.9
O=C(C1CCCN(Cc2ccc(F)cc2)C1)N1CCCCC1 (centres undefined)	10.4	i	4.6	7.5	-2.5	0.8
CC(=O)N1C2=CCCC3CCCCC23c2ccccc21 (centres undefined)	-2.4	+	-2.2	-8.0	15.6	-2.1
NC(=O)COC(=O)CNC(=O)c1cc(Cl)cc([N+](=O)[O-])c1	0.1	i	1.2	-0.9	0.0	-1.5
COc1ccc(Nc2nc(-c3c[nH]c4ccccc34)cs2)cc1	9.3	+	-7.6	-20.9	3.2	3.9
COc1ccccc1/C=C\C(=O)NCC(=O)N/N=C/c1cccc(OC)c1O	-34.2	i	72.4*	-2.3	-5.5	3.3
Cn1ncc2nc[nH]c(=O)c21	2.2	i	-0.6	-1.6	-6.2	-2.9
COC(=O)NC(NC(=S)Nc1ccccc1OC)C(Cl)(Cl)Cl (centres undefined)	3.4	i	-3.6	0.2	-12.9	0.0
COc1cc(-c2cc(NC(C)=O)c3ncc(-c4ccccc4)n3c2)cc(OC)c1OC	2.8	i	70.2*	4.9	nt	nt
Cc1nc2ncccn2c1-c1csc(NCc2ccco2)n1	8.7	+	-0.2	5.4	10.7	-4.2
COc1cc2c3nnc(-c4ccc(F)cc4)c-3cn(Cc3ccc(C)cc3)c2cc1OC	-2.0	+	-32.7	-0.4	5.0	5.1
Cc1ccc(S(=O)(=O)N2C3CCCCC3O[C@H]2CC(=O)c2ccc(F)cc2)cc1 (some centres undefined)	-2.1	i	nt	1.6	nt	nt
Cc1cc(C)c(S(=O)(=O)Nc2nnc(CC(C)C)s2)c(C)c1	-39.0	i	-6.4	-9.4	-7.8	6.4
O=C1CC(=O)N(Cc2ccco2)C(=O)N1	-6.2	i	7.7	3.9	-5.1	-3.3
